# Laboratory results taken from the supplement of paper PMC8728848.
# This excerpt belongs to a sample that is enriched for the strongest signals.
# What was measured:
# Assay in all cases: glycan array binding signal (z-score within array); higher = stronger binding
# Details in all cases: glycan notation: IUPAC condensed, linker removed
# [1] = biological target: Fuc(a1-2)Gal(b1-3)GlcNAc(b1-3)Gal(b1-4)Glc
# Method in brief: (§1)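 Glycan array data were curated from 3228 arrays in the Consortium for Functional Glycomics database and kept only where the protein sequence was available. Glycan names were converted to IUPAC-condensed notation, and columns mapping to the same glycan were averaged. The binding signal is a within-array Z-score, averaged across arrays of the same protein sequence at different concentrations or buffers and across linkers. Negative Z-scores can be read as non-binding.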
# [2] = biological target: Fuc(a1-2)Gal(b1-3)GlcNAc(b1-3)[Fuc(a1-2)Gal(b1-3)GlcNAc(b1-6)]GalNAc
# Method in brief: as §1
# [3] = biological target: Fuc(a1-2)Gal(b1-4)GlcNAc(b1-2)[Fuc(a1-2)Gal(b1-4)GlcNAc(b1-4)]Man(a1-3)[Fuc(a1-2)Gal(b1-4)GlcNAc(b1-2)Man(a1-6)]Man(b1-4)GlcNAc(b1-4)GlcNAc
# Method in brief: as §1
# Fuc(a1-2)Gal6S(b1-4)Glc = biological target: Fuc(a1-2)Gal6S(b1-4)Glc
# Method in brief: as §1
# [4] = biological target: Fuc(a1-2)[Gal(a1-3)]Gal(b1-3)GlcNAc(b1-6)GalNAc
# Method in brief: as §1
# [5] = biological target: Fuc(a1-2)[Gal(a1-4)]Gal(b1-4)GlcNAc
# Method in brief: as §1
# [6] = biological target: Fuc(a1-2)[GalNAc(a1-3)]Gal(b1-4)GlcNAc(b1-2)Man(a1-3)[Fuc(a1-2)[GalNAc(a1-3)]Gal(b1-4)GlcNAc(b1-2)Man(a1-6)]Man(b1-4)GlcNAc(b1-4)GlcNAc
# Method in brief: as §1
# [7] = biological target: Fuc(a1-3)[GalNAc(b1-4)]GlcNAc
# Method in brief: as §1
# Gal(a1-3)Gal(b1-3)GlcNAc = biological target: Gal(a1-3)Gal(b1-3)GlcNAc
# Method in brief: as §1
# [8] = biological target: Gal(a1-3)Gal(b1-3)GlcNAc(b1-2)Man
# Method in brief: as §1
# [9] = biological target: Gal(b1-3)GalNAc(b1-4)Gal(b1-4)Glc
# Method in brief: as §1
# [10] = biological target: Gal(b1-3)GlcNAc(a1-6)Gal(b1-4)GlcNAc
# Method in brief: as §1
# Gal(b1-3)GlcNAc(b1-2)Man = biological target: Gal(b1-3)GlcNAc(b1-2)Man
# Method in brief: as §1
# [11] = biological target: Gal(b1-3)GlcNAc(b1-2)Man(a1-3)[Gal(b1-3)GlcNAc(b1-2)Man(a1-6)]Man(b1-4)GlcNAc(b1-4)[Fuc(a1-6)]GlcNAc
# Method in brief: as §1
# [12] = biological target: Gal(b1-3)GlcNAc(b1-6)GalNAc
# Method in brief: as §1
# [13] = biological target: Gal(b1-3)[Fuc(a1-4)]GlcNAc(b1-3)Gal(b1-3)[Fuc(a1-4)]GlcNAc
# Method in brief: as §1
# [14] = biological target: Gal(b1-4)GlcNAc(b1-2)Man(a1-3)[GlcNAc(b1-2)Man(a1-6)]Man(b1-4)GlcNAc(b1-4)GlcNAc
# Method in brief: as §1
# [15] = biological target: Gal(b1-4)GlcNAc(b1-2)[Gal(b1-4)GlcNAc(b1-6)]Man(a1-6)[Gal(b1-4)GlcNAc(b1-2)Man(a1-3)]Man(b1-4)GlcNAc(b1-4)[Fuc(a1-6)]GlcNAc
# Method in brief: as §1
# [16] = biological target: Gal(b1-4)GlcNAc(b1-2)[Gal(b1-4)GlcNAc(b1-6)]Man(a1-6)[GlcNAc(b1-4)][Gal(b1-4)GlcNAc(b1-2)Man(a1-3)]Man(b1-4)GlcNAc(b1-4)GlcNAc
# Method in brief: as §1
# [17] = biological target: Gal(b1-4)GlcNAc(b1-3)Gal(b1-4)GlcNAc(b1-3)Gal(b1-4)GlcNAc(b1-3)Gal(b1-4)GlcNAc(b1-3)Gal(b1-4)GlcNAc(b1-3)Gal(b1-4)GlcNAc(b1-2)Man(a1-3)[Gal(b1-4)GlcNAc(b1-3)Gal(b1-4)GlcNAc(b1-3)Gal(b1-4)GlcNAc(b1-3)Gal(b1-4)GlcNAc(b1-3)Gal(b1-4)GlcNAc(b1-3)Gal(b1-4)GlcNAc(b1-2)Man(a1-6)]Man(b1-4)GlcNAc(b1-4)GlcNAc
# Method in brief: as §1
# [18] = biological target: Gal(b1-4)GlcNAc(b1-3)[Fuc(a1-3)GlcNAc(b1-6)]Gal(b1-4)Glc
# Method in brief: as §1
# Gal3S6S(b1-4)GlcNAc = biological target: Gal3S6S(b1-4)GlcNAc
# Method in brief: as §1
# Gal4S(b1-4)GlcNAc = biological target: Gal4S(b1-4)GlcNAc
# Method in brief: as §1
# Gal6S(b1-4)Glc6S = biological target: Gal6S(b1-4)Glc6S
# Method in brief: as §1
# Gal6S(b1-4)GlcNAc = biological target: Gal6S(b1-4)GlcNAc
# Method in brief: as §1
# Gal6S(b1-4)GlcNAc6S = biological target: Gal6S(b1-4)GlcNAc6S
# Method in brief: as §1
# [19] = biological target: GalNAc(b1-3)Gal(a1-4)Gal(b1-4)GlcNAc
# Method in brief: as §1
# [20] = biological target: GlcNAc(a1-4)Gal(b1-4)GalNAc
# Method in brief: as §1
# [21] = biological target: GlcNAc(b1-2)Man(a1-3)[GlcNAc(b1-2)Man(a1-6)]Man(b1-4)GlcNAc(b1-4)GlcNAc
# Method in brief: as §1
# [22] = biological target: GlcNAc(b1-2)[GlcNAc(b1-4)]Man(a1-3)[GlcNAc(b1-4)][GlcNAc(b1-2)Man(a1-6)]Man(b1-4)GlcNAc(b1-4)GlcNAc
# Method in brief: as §1
binder,measurement,setting,value
GS7807P-bth-537-23-537 (Bacteroides thetaiotaomicron) (protein) NYENINSNPYEAPDLSADGYALGSAMNNLAGCVVSPDVNTAQFTDCLLGGPLGGYFADSNAGFTETISNFNPKDDWSRVFLKSDKIIPTLYSNLTQVKLVSQNTNDPVPYAIAQVIKVAAMHRVTDAFGPIPYSQIGANGEIATPYDSQEVTYNTFFDELNAAIATLNENSNEQLVPTADYIYKGDVKKWIRFANSLKLRLAIRIAYANPVKAQQMAEEAVNPANGGVIESNADNATWNYFETSQNPIYVATRYNQVQTSDHGGVPCLTGGDTHAAADIICYMNGYKDNRREKFFTKSEWAGQDYVGMRRGIVIPELKTTGHKYSGVNIAPTSPLYWMNAAEVAFLRAEGQAVFNFSMGGTAESFYNQGIRLSFEQWGADGVEDYLKDDVNKPTAYTDPAGTNTYQNALSNITIKWNDSADKEEKQERIIVQKWIANWQLGNEAWADFRRTGYPKLIPVKENKSGGVVDSEKGARRMPYPLDEFVSNKANVEYAIANYLHGADNMATDVWWASKK,glycan array binding signal (z-score),[1],-0.288
same,glycan array binding signal (z-score),[2],5.33
same,glycan array binding signal (z-score),[3],-0.271
same,glycan array binding signal (z-score),Fuc(a1-2)Gal6S(b1-4)Glc,0.294
same,glycan array binding signal (z-score),[4],2.94
same,glycan array binding signal (z-score),[5],-0.331
same,glycan array binding signal (z-score),[6],3.7
same,glycan array binding signal (z-score),[7],0.192
same,glycan array binding signal (z-score),Gal(a1-3)Gal(b1-3)GlcNAc,0.94
same,glycan array binding signal (z-score),[8],1.1
same,glycan array binding signal (z-score),[9],0.496
same,glycan array binding signal (z-score),[10],-0.173
same,glycan array binding signal (z-score),Gal(b1-3)GlcNAc(b1-2)Man,-0.221
same,glycan array binding signal (z-score),[11],2.17
same,glycan array binding signal (z-score),[12],1.42
same,glycan array binding signal (z-score),[13],-0.304
same,glycan array binding signal (z-score),[14],-0.348
same,glycan array binding signal (z-score),[15],-0.271
same,glycan array binding signal (z-score),[16],2.06
same,glycan array binding signal (z-score),[17],2.28
same,glycan array binding signal (z-score),[18],-0.071
same,glycan array binding signal (z-score),Gal3S6S(b1-4)GlcNAc,0.325
same,glycan array binding signal (z-score),Gal4S(b1-4)GlcNAc,-0.373
same,glycan array binding signal (z-score),Gal6S(b1-4)Glc6S,2.21
same,glycan array binding signal (z-score),Gal6S(b1-4)GlcNAc,0.037
same,glycan array binding signal (z-score),Gal6S(b1-4)GlcNAc6S,2.01
same,glycan array binding signal (z-score),[19],0.36
same,glycan array binding signal (z-score),[20],-0.138
same,glycan array binding signal (z-score),[21],-0.374
same,glycan array binding signal (z-score),[22],-0.39
